High-throughput results as filed in PubChem BioAssay.
Most compounds without a hit are left out; they make up all but 4.1% or so of the library.
FMDV inh = High Throughput Screening for Foot and Mouth Disease Virus Antivirals; Potency, µM (top dose mostly 57.9 µM), for the others: top-dose activity change, negative = inhibition, hits mostly inhibitors; 410,000 tested, 1.2% active; FMDV antiviral cell-based qHTS; calls by dose curve; tested in HEK293T cells; also: read-out not given here; nearly all actives have a fitted effect of over 45% in size
AmpC no deterg = qHTS Inhibitors of AmpC Beta-Lactamase (assay without detergent); AmpC nitrocefin hydrolysis, absorbance 480 nm, 0.0001% Triton; Potency, µM (series often up to 57.1 µM), for the others: top-dose activity change, negative = inhibition, hits mostly inhibitors; 330,000 tested, 0.52% active; AID 485341, 2010;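 also: plate controls were no compound for no effect and no enzyme for full effect; nearly all actives have a fitted effect of over 20% in size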
Target sequence (P00811 whole entry, looked up): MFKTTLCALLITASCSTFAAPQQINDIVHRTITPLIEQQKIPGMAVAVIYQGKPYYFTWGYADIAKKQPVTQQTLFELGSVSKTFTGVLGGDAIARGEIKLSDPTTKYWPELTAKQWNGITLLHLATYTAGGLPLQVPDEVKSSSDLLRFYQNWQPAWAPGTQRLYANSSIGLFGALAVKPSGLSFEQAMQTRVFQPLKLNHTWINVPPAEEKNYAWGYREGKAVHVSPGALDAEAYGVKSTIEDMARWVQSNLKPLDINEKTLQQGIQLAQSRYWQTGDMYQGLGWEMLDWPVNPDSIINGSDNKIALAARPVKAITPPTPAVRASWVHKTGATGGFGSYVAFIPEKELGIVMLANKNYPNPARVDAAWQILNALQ
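AmpC (5.3 nM in the dispensed reagent) in 20 mM phosphate pH 7.0 with 0.01% (detergent screen) or 0.0001% Triton X-100 was preincubated with compounds for 15 min at room temperature. Nitrocefin was then added from an 800 uM solution, and hydrolysis was followed at 480 nm.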
Sm TGR block = qHTS Assay for the Inhibitors of Schistosoma Mansoni Peroxiredoxins; Schistosoma mansoni thioredoxin glutathione reductase (TGR), Q962Y6; purified TGR, DTNB reduction, TNB absorbance 405 nm; Potency, µM (titrated, usually from 114 µM), for inactives: at the top dose activity change, negative = inhibition, usual class: inhibitors; 360,000 tested, 3% active; also: nearly all actives have a fitted effect of over 60% in size
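First, TGR (20 nM dispensed) and NADPH were mixed with compound. Second, a 15 min room-temperature incubation followed. Third, further NADPH and then DTNB were added to start the reaction. Finally, TNB absorbance was monitored kinetically.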
AMA1-RON2 inh = qHTS for Inhibitors of AMA1-RON; Towards Development of Antimalarial Drug Lead: Primary Screen | 360,000 tested, 0.2% active | AID 720542, 2013 | Potency, µM (highest dose often 58.2 µM), without a hit: at the top dose activity change, negative = inhibition, actives largely listed as inhibitors | AlphaScreen AMA1-biotinylated RON2 peptide binding;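 also: 0% = vehicle wells and -100% = peptide control; nearly all actives have a fitted effect of over 45% in size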
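AMA1 (3D7) with his tag at 25 nM final met compounds first, then biotinylated RON2 peptide at 25 nM; detection used donor plus acceptor beads, 10 µg/mL apiece, read by AlphaScreen after 30 min at room temperature.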
AmpC detergent = qHTS Inhibitors of AmpC Beta-Lactamase (assay with detergent); AID 485294, 2010; Potency, µM (highest dose often 114 µM), for inactives: top-dose activity change, negative = inhibition, most hits filed as inhibitors; P00811; AmpC hydrolysis of nitrocefin, absorbance 480 nm, 0.01% Triton; 370,000 tested, 0.041% active;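 also: 0% = no-compound wells and -100% = no-enzyme wells; nearly all actives have a fitted effect of over 25% in size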
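20 mM phosphate pH 7.0 + 0.01% (detergent screen) or 0.0001% Triton X-100; 5.3 nM AmpC reagent; cpd preinc 15 min RT; nitrocefin (800 uM stock) to start; A480 q20 s × 4 min; Activity was normalised to no-enzyme and no-compound control wells.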
The depositor's hits bear a star; ? = inconclusive; / = no result shown; [ ] = dose if it differs, or a comment. Unless noted, calls follow the shape of the dose curve; as a rule, active = well fitted curve in the direction sought with a large enough effect; inconclusive = small, poorly fitted or top-dose-only effect, or another doubt; inactive = no such curve, though single readings can be large; an effect the other way counts as inactive or inconclusive. Unless noted, % is scaled to controls: 0 for no effect and ±100 for the full control effect; potency is read from the fitted curve at half-maximal effect.

SMILES	FMDV inh	AmpC no deterg	Sm TGR block	AMA1-RON2 inh	AmpC detergent
COc1ccc(OC)c(CCNC(=O)c2c(C)nn(-c3ccc(F)cc3)c2-n2cccc2)c1	?	/	8%	/	15%
CC(=O)Oc1cccc(/C=C2\C=C(c3ccc(C)cc3)OC2=O)c1	15%	-20%	/	23%	1%
CCc1ccc(NC(=O)Cn2c(=O)n(Cc3ccc4c(c3)OCO4)c(=O)c3oc4ccccc4c32)cc1	-11%	/	-1%	/	-6%
Cc1c(Cl)cccc1NS(=O)(=O)c1ccc(-c2ccc(=O)[nH]n2)o1	8%	-28%	-14%	17%	-3%
FC(F)(F)c1cc(CN2CCCC3(CCNCC3)C2)cc(C(F)(F)F)c1	-13%	/	/	/	/
Cc1oc(-c2ccccc2NC(=O)c2cccnc2)nc1CNC(=O)C1CCCCCN1C (centres undefined)	-22%	/	/	/	/
COC(CN(C(=O)CCl)C(C(=O)NC1CCCCC1)c1ccccc1C)OC (centres undefined)	?	-37%	7.1µM*	-3%	-6%
Cc1ccc(CN2C(=O)N/C(=C\c3cccn3-c3cccc(C(=O)O)c3)C2=O)cc1	-20%	-1%	35µM*	-9%	-3%
CC(C)c1onc(C(=O)Nc2cccnc2Cl)c1[N+](=O)[O-]	-5%	11%	45µM*	16%	-3%
C=C1[C@@H](O)[C@H](Cc2ccccc2)N(Cc2ccccc2Br)S1(=O)=O	18µM*	/	/	9%	/
COc1cccc(S(=O)(=O)N(C)C[C@H]2Oc3cc(Br)ccc3S(=O)(=O)N([C@@H](C)CO)C[C@H]2C)c1	9%	/	/	0%	/
C#CCOCCOCCOCCNc1nc(N2CCN(C(=O)CCCCCCCCCCNC(=O)[C@H]([C@@H](C)CC)n3cc(CCCCCN)nn3)CC2)nc(N2CCN(C(=O)CCCCCCCCCCNC(=O)[C@H]([C@@H](C)CC)n3cc(CCCCN=C(N)N)nn3)CC2)n1	/	307%	?	/	11%
Cc1ccc(Nc2nc(N)nc(CCl)n2)c(C)c1	16%	-12%	32µM*	23%	-3%
COc1ccc(N2CCN(Cc3cc4c(cc3O)CCC4)CC2)cc1	?	-3%	-8%	15µM*	2%
COc1cc2c(cc1OC)C1O[C@](CCCCN3C(=O)c4ccccc4C3=O)(C2)OC2=C1C(=O)OC1(CCCCC1)C2	/	-6%[11.4 µM]	4.5µM*	/	-10%[22.9 µM]
CCOc1ccc(NC(=O)C(C)Sc2nnc(C)n2C)cc1 (centres undefined)	5%	3.5µM*	-2%	-1%	?
CCCCCCCn1c(=O)c(C(=O)OC)c(N)c2ccccc21	13µM*	92%	5%	1%	1%
COC(=O)C1CCN(C(c2ccccc2)c2sc3nc(-c4ccco4)nn3c2O)CC1 (centres undefined)	-3%	/	11%	/	1%
CC(=O)c1ccc(-c2nnc(CCC(=O)N(C)Cc3cccc4cnccc34)o2)s1	20%	11%	40µM*	-8%	6%
Cc1cccnc1NCc1ccc(O)c2ncccc12	-28%	-17%	0.28µM*	-38%	-15%
CCOc1ccc(N2C(=O)CC(N3CCN(c4ccc([N+](=O)[O-])cc4)CC3)C2=O)cc1 (centres undefined)	-25%	-15%	10µM*	-2%	?
CO[C@]12CC(COC(=O)c3cncc(Br)c3)CN(C)[C@@H]1Cc1cn(C)c3cccc2c13 (some centres undefined)	-14%	/	/	/	/
CCOc1ccc(-n2c(-c3ccc(Br)cc3)cc3c2CC(C)(C)CC3=O)cc1	?	/	-3%	/	22%
O=C(OCC#CCNc1nnc(-c2cccc3ccccc23)o1)c1cccs1	/	-42%	18µM*	/	-14%
CC(C)Oc1ccc(CNC(=O)Cn2c(=O)oc3ccccc32)cc1	0%	-9%	8%	-9%	14%
SMILES	FMDV inh	AmpC no deterg	Sm TGR block	AMA1-RON2 inh	AmpC detergent
COc1ccccc1Cc1nc2ccccc2nc1SCC(=O)Nc1c(C)cccc1C	17%	/	0%	/	-7%
COC(=O)c1c(NC(=O)c2cc(=O)c3ccc(C)c(C)c3o2)sc2c1CCCC2	-18%	/	1%	/	16%
O=C(O)C(c1ccccc1)N1C(=O)/C(=C\c2ccc(-c3ccccc3Cl)o2)SC1=S (centres undefined)	?	-42%	14µM*	25%	?
Cc1nc2ccccn2c1C(=O)/C=C/c1cccc([N+](=O)[O-])c1	6.3µM*	-12%	/	-1%	-8%
CCCCNC(=O)COC(=O)c1c2c(nc3ccccc13)/C(=C/c1cccs1)CC2	19%	25µM*	-13%	37%	-5%
CCOC(=O)c1c(NC(=O)/C=C/C(=O)O)sc(C)c1-c1ccc(F)cc1	32µM*	6%	0%	-4%	-1%
